High-throughput results as filed in PubChem.
PfHsp90 set2 = growth inhibition of PfHsp90-expressing yeast, primary screen, antimalarial PfHsp90 inhibitor project, S. cerevisiae, BacTiter-Glo luminescence, single point, set 2 | hit rate 0.32% among 310,000 | BacTiter-Glo ATP, 48 h; yeast lacking PDR1 and PDR3 efflux regulators | inhibition, % at 9.4 µM;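 active = every replicate shows inhibition above about 80%, whatever the replicate mean, limit read from the data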
TIM10 inh = growth inhibitors of isogenic TIM10 control yeast, primary screen, counter-screen for tim10-1 yeast inhibitor project, luminescence, uHTS; inhibition, % at 10 µM; S. cerevisiae TIM10 strain growth, BacTiter-Glo luminescence, 24 h; AID 463195, 2010; hit rate 1.4% among 330,000;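 active = inhibition of 40% or more at the single tested concentration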;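 also: wild-type TIM10 isogenic control strain grown at permissive 25 °C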
tim10-1 inh = growth inhibitors of tim10-1 mutant yeast, primary screen, luminescence, uHTS; inhibition, % at 20 µM; S. cerevisiae tim10-1 ts strain growth, BacTiter-Glo, 24 h; hit rate 2.2% among 330,000;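 active = inhibition of at least 40%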;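 also: mutant grown at 25 °C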
tim23-1 inh = growth inhibitors of tim23-1 mutant yeast, primary screen, luminescence, uHTS. S. cerevisiae tim23-1 growth, BacTiter-Glo luminescence, 24 h. inhibition, % at 20 µM. hit rate 1.3% among 330,000;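 active = growth inhibition of the mutant yeast at or above 50%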;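 also: temperature-sensitive mutant grown at 25 °C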
SKKanGAS inh = S. pyogenes SKKanGAS growth inhibitors in kanamycin, primary screen, streptokinase expression inhibitor project, SKKanGAS strain, BacTiter-Glo luminescence. inhibition, % at 7.5 µM. hit rate 1.3% among 300,000. AID 1662, 2009. 6 h;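 active = mean replicate score, as percent of positive control median, at least 50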;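 also: strain carries kanamycin resistance gene driven by streptokinase promoter and grows in 40 µg/ml kanamycin; loss of luminescence reflects streptokinase promoter inhibition or plain growth inhibition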
ATG4B inh = ATG4B protease inhibitors, primary screen, biochemical, fluorescence, uHTS. hit rate 0.51% among 340,000. inhibition, % at 8.33 µM. Cysteine protease ATG4B (Homo sapiens), Q9Y4P1. AID 504462, 2011. ATG4B cleavage of LC3-PLA2, NBD-HPC fluorescence, 1 h; in the data active = inhibition above about 40%
Target sequence (Q9Y4P1 whole entry, looked up): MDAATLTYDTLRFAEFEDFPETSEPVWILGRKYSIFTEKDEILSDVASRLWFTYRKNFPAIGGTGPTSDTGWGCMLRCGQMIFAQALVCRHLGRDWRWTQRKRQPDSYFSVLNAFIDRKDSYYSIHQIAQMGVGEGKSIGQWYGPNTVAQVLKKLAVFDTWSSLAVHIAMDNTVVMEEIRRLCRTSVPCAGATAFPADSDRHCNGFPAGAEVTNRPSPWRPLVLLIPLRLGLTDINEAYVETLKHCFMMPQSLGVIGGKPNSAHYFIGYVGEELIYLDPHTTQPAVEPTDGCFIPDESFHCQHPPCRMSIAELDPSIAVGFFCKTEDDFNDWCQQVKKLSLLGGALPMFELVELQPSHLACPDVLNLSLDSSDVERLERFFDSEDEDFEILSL
TIM10 conf = growth inhibitors of wild-type TIM10 yeast, confirmation, counter-screen for tim10-1 synthetic lethality project, single concentration, luminescence, S. cerevisiae; shares compounds with TIM10 inh; S. cerevisiae tim10 strain growth, BacTiter-Glo luminescence, 24 h; inhibition, % at 10 µM; hit rate 63% among 4,600; AID 463215, 2010;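 active = inhibition of yeast growth at or above a set limit in either of two replicates at 10 µM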; also: this counterscreen used the strain with wild-type TIM10
tim23-1 confirm = tim23-1 mutant yeast growth inhibitors, confirmation, luminescence, single concentration | AID 463218, 2010 | inhibition, % at 20 µM | S. cerevisiae tim23-1 growth, BacTiter-Glo luminescence, 24 h | hit rate 83% among 4,400 | shares compounds with tim23-1 inh;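 active = inhibition above about 39% in either of two replicate wells at 20 µM, limit read from the data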;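 also: temperature-sensitive tim23-1 mutant grown at 25 °C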
Of the large screens only hits and unclear results are named; the others gave an inactive call (follow-up assays come after a bar, where shown). Rows were chosen to be rich in hits. Some 4.7% of all compounds tested hit in one or more screens of this group.

NC(=O)CCn1cnc2ccccc21	none
Cc1cc(C)n(-c2nc3ccccc3c(=O)n2OCc2ccc(Cl)cc2)n1	tim23-1 inh 52.4 (no result: PfHsp90 set2) | tim23-1 confirm 50.7
CC(C)CN1C(=O)c2ccc(NC(=O)c3cccs3)cc2C1=O	TIM10 inh 46, tim23-1 inh 53 | TIM10 conf 50 | tim23-1 confirm 54
CCn1c(/C=C/c2ccc(O)c(O)c2)nc2ccccc2c1=O	none
CC1CCc2nn(CC(=O)Nc3c(F)cc(F)cc3Br)cc2C1 (stereo unspecified)	none
O=C(Nc1nccs1)c1ccc(F)c(S(=O)(=O)N2CCOCC2)c1	none
COc1ccc(NC(=O)CN(C)C(=O)/C=C/c2cn(-c3ccccc3)nc2-c2cccs2)cc1	none
Cc1ccc(S(=O)(=O)NC(=O)c2ccc(Br)o2)c(C)c1	none
CCN(CC)C(=O)[C@H]1C[C@H](CC(=O)NCc2ccco2)C(=O)N2CCc3c([nH]c4ccc(Cl)cc34)[C@]12C	none (no result: SKKanGAS inh)
COc1ccc(OC(=O)Cc2cccc3ccccc23)cc1	none (no result: TIM10 inh, tim10-1 inh, tim23-1 inh)
O=C(C#Cc1ccccc1)c1ccco1	PfHsp90 set2 104.1, TIM10 inh 55.7, tim23-1 inh 61.0 | TIM10 conf 68.8 | tim23-1 confirm 62.3
CS(=O)(=O)c1nc(-c2ccc(F)cc2)cc(C(F)(F)F)n1	none (no result: TIM10 inh, tim10-1 inh, tim23-1 inh)
O=C(Nc1sc2c(c1C(=O)O)CCCCC2)c1ccco1	none
COc1cccc(/C=N/Nc2nc(-c3cccnc3)nc3ccccc23)c1	none
COc1cc2[nH]c(C(=O)N3CCN(c4ccccc4F)CC3)cc2c(OC)c1OC	tim23-1 inh 50.9 | tim23-1 confirm inactive
COc1cccc(N/N=C/c2cccc(Br)c2O)c1	TIM10 inh 56.5, tim23-1 inh 58.0, SKKanGAS inh 62.7 | TIM10 conf 35.5 | tim23-1 confirm 69.0
Cc1ccc2c(c1)C(=O)C(=O)N2Cc1ccc(C(F)(F)F)cc1	PfHsp90 set2 149.8, TIM10 inh 41.3, tim23-1 inh 81.9 (no result: SKKanGAS inh) | TIM10 conf 58.1 | tim23-1 confirm 31.9
O=C(Nc1ccc(N2CCCC2)c(Cl)c1)c1cccs1	TIM10 inh 45, tim23-1 inh 50 | TIM10 conf 34 | tim23-1 confirm 55
O=C(Nc1ccc2oc(-c3ccccc3F)nc2c1)c1ccccc1F	TIM10 inh 55.0, tim23-1 inh 60.5 | TIM10 conf 60.1 | tim23-1 confirm 78.8
CCOc1ccccc1/C=c1\sc2ncnn2c1=O	TIM10 inh 43.1, tim23-1 inh 60.0 (no result: PfHsp90 set2) | TIM10 conf 31.7 | tim23-1 confirm 73.9
CC1(C)C([N+](=O)[O-])C(c2ccc(F)cc2)NC(c2ccc(F)cc2)C1[N+](=O)[O-] (stereo unspecified)	none
N#Cc1c(NC(=O)C2CC2)sc2c1CCCCC2	tim23-1 inh 51.0 | tim23-1 confirm 44.5
O=C(O)C1Nc2c(Cl)cc(Cl)c(Cl)c2C2C=CCC12 (stereo unspecified)	none (no result: TIM10 inh, tim10-1 inh, tim23-1 inh)
O=C(OCc1ccccc1)/C(=C/c1ccc(Cl)cc1)NC(=O)c1ccccc1Cl	none (no result: PfHsp90 set2)
Cn1c2ccccc2c(=O)c2c(=O)n(C3CCCCCC3)c(C3CCCCC3)nc21	none (no result: TIM10 inh, tim10-1 inh, tim23-1 inh)
O=C(NCCO)/C(=C\c1ccc([N+](=O)[O-])o1)NC(=O)c1ccccc1	none
c1ccc2[nH]c(CSc3nc4ccccc4o3)nc2c1	tim23-1 inh 54.4 | tim23-1 confirm 54.9
Cc1csc(NC(=O)c2ccccc2[N+](=O)[O-])n1	none
Cc1ccc(S(=O)(=O)NCC(=O)OCCOc2cccc(Cl)c2)cc1	tim23-1 inh 51 (no result: SKKanGAS inh) | tim23-1 confirm 44
Cc1ccc(NC(=O)/C(=C/C=C/c2ccccc2)NC(=O)c2ccccc2)cc1	none
CCOC(=O)CSC1=NC(=O)/C(=C\c2ccc(Cl)cc2)S1	TIM10 inh 50, tim23-1 inh 71 | TIM10 conf 58 | tim23-1 confirm 45
Cc1cc(NC(=O)CSc2nc(N)c(NC(=O)c3ccccc3)c(=O)[nH]2)no1	none
Cc1c(C)c2cccnc2c2ncccc12	PfHsp90 set2 124, TIM10 inh 57, tim23-1 inh 69 (no result: SKKanGAS inh) | TIM10 conf 62 | tim23-1 confirm 45
Cc1cccc(/C=N/NC(=O)c2c(-c3ccccc3)noc2C)c1O	tim23-1 inh 53.3 | tim23-1 confirm 51.0
Cc1ccc(NC(=S)NC2CC3CCCC(C2)N3Cc2cccs2)cc1 (stereo unspecified)	none
COc1ccccc1-n1cnc2cc(NC(=O)c3ccco3)ccc21	TIM10 inh 44.3, tim23-1 inh 56.4 | TIM10 conf 37.1 | tim23-1 confirm 68.2
Cc1c(O)cc2n(c1=O)-c1ccc(Cl)cc1C2(C)C	none
CC(=C/c1ccccc1)/C=N/NC(=O)c1cccs1	tim23-1 inh 63.7 (no result: PfHsp90 set2) | tim23-1 confirm 54.6
COc1ccc(-c2cc(=O)c3ccccc3s2)cc1	TIM10 inh 42, tim23-1 inh 52 | TIM10 conf 44 | tim23-1 confirm 54
CC1=NN(C(N)=S)C(=O)C1N=Nc1c(Br)cc(Br)cc1Br (stereo unspecified)	TIM10 inh 45, tim23-1 inh 60, SKKanGAS inh 66 | TIM10 conf 60 | tim23-1 confirm 63
CCC(Cc1ccccc1)NS(=O)(=O)c1ccc2c(c1)NC(=O)C(C)S2 (stereo unspecified)	none
CCc1cc2c(SCC(=O)N(CC)c3c(N)n(Cc4ccccc4)c(=O)[nH]c3=O)ncnc2s1	none
CCc1ccc(CN(C)CC(=O)Nc2ccccc2[N+](=O)[O-])cc1	none
CCCCCCCCCCCCCCCC[n+]1ccc(/C=N/O)cc1	PfHsp90 set2 106, TIM10 inh 50, tim23-1 inh 51 (no result: SKKanGAS inh) | TIM10 conf inactive | tim23-1 confirm 49
CC(C)n1cc(NC(=O)c2cc(-c3ccccc3)on2)cn1	tim23-1 inh 55.0 | tim23-1 confirm 53.5
CCCCOc1ccc(-c2csc(N)n2)cc1[N+](=O)[O-]	TIM10 inh 42.7, tim23-1 inh 53.2 | TIM10 conf inactive | tim23-1 confirm 62.7
Cc1cccc(/C=C/c2onc(C)c2S(=O)(=O)N2CCC(C(=O)NC(C)(C)C)CC2)c1	none
Cc1cccc(NC(=O)CSc2nnc(NC(=O)C3CC3)s2)c1C	none
